KB-V1 MDR tox: qHTS assay for MDR1-selective chemotherapeutics: Primary screen using the drug-selected MDR subline cells KB-V1 | KB-V1 MDR cells viability, CellTiter-Glo, 72 h | Potency, µM (titrated, usually from 46.1 µM), most hits filed as cytotoxic | 400,000 tested, 3.4% active; further: on the % scale 0 is the no-effect control and ±100 the full control effect; nearly all actives have a fitted effect of over 60% in size
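Cytotoxicity via CellTiter-Glo luminescence after 72 h compound exposure at 37 degrees C. Cells: drug-selected KB-V1 line, DMEM phenol-red free plus 10% FBS. Compounds tested at multiple concentrations; normalized data fitted to concentration-effect curves.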
KB-3-1 tox: qHTS assay for MDR1-selective chemotherapeutics: Primary screen using the parental adenocarcinoma cell KB-3-1 | KB-3-1 viability, CellTiter-Glo ATP luminescence, 72 h | Potency, µM (top dose mostly 46.1 µM), most hits filed as cytotoxic | 400,000 tested, 1.4% active | AID 1347075, 2019; further: on the % scale 0 is the no-effect control and ±100 the full control effect; nearly all actives have a fitted effect of over 60% in size
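72 h, 37 °C compound treatment of KB-3-1 parental cells; CellTiter-Glo added, 10 min, luminescence read. Data corrected against DMSO-only plates and normalized before curve fitting.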
HT1080NT lethal: qHTS for induction of synthetic lethality in tumor cells producing 2HG: qHTS for the HT-1080-NT fibrosarcoma cell line. Potency, µM (series often up to 46.1 µM), without a hit: at the highest dose activity, negative = less viability, hits mostly cytotoxic. 360,000 tested, 1.6% active. HT-1080-NT fibrosarcoma viability, CellTiter-Glo ATP luminescence, 48 h;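 further: NT is the 2HG producing partner of a matched IDH1 knockdown line; 0% = DMSO-treated cells and -100% = media-only wells without cells; nearly all actives have a fitted effect of over 55% in size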
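Toxicity toward the 2HG-producing NT line was scored as %Activity, normalised to DMSO and no-cell wells, from CellTiter-Glo luminescence after 48 hours' treatment.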
MCF10A rereplic: A quantitative high throughput screen for small molecules that induce DNA re-replication in MCF 10a normal breast cells; MCF 10A DNA re-replication, Hoechst nuclear intensity, 48 h; Potency, µM (doses to about 46.1 µM), inactives show at the highest dose activity, positive = re-replication, actives largely listed as activators; 350,000 tested, 2.9% active; AID 624296, 2012; further: % of control where 0% means no effect; nearly all actives have a fitted effect of over 50% in size
HT1080 IDH1KD tx: qHTS for induction of synthetic lethality in tumor cells producing 2HG: qHTS for the HT-1080-IDH1KD cell line. HT-1080 IDH1 knockdown viability, ATP luminescence, 48 h. Potency, µM (highest dose often 46.1 µM), for inactives: top-dose activity, negative = toxicity, actives largely listed as cytotoxic. 360,000 tested, 2% active;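 further: 0% = DMSO wells and -100% = cell-free medium wells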
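In this qHTS, HT-1080 cells depleted of IDH1 are exposed for 48 h at 37 °C to compound titrations. Toxicity is scored from CellTiter-Glo luminescence, with DMSO as full viability and medium alone as none.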
SW480 rerep: A quantitative high throughput screen for small molecules that induce DNA re-replication in SW480 colon adenocarcinoma cells; SW480 DNA re-replication, Hoechst DNA content imaging, 48 h; Potency, µM (titrated, usually from 46.1 µM), inactives show at the highest dose re-replication activation, actives largely listed as activators; 340,000 tested, 1.8% active; further: % of control where 0% means no effect; nearly all actives have a fitted effect of over 55% in size
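Image-based DNA-content assay: after two days of treatment, nuclei were labelled with the DNA dye Hoechst and imaged, and hits were compounds raising the count of nuclei showing high fluorescence intensity.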
An asterisk follows results filed as active; i = inactive; ? = inconclusive; · = not tested or not shown; [ ] = remark or other dose. Sampled rows, rich in hits. Any-hit rate of the full collection: about 7.9%. The call rests on the fitted dose curve; in most records, active means well fitted curve in the direction sought with a large enough effect; inconclusive means small, poorly fitted or top-dose-only effect, or another doubt; inactive means no such curve, though single readings can be large; an effect the other way counts as inactive or inconclusive. Potency means the concentration at half of the fitted maximal effect.

SMILES | KB-V1 MDR tox | KB-3-1 tox | HT1080NT lethal | MCF10A rereplic | HT1080 IDH1KD tx | SW480 rerep
COc1ccc(NC(=O)C(C)SCc2ccccc2)cc1OC (stereo not given) | 23.1µM* | i | 14.6% | 10.1% | 9.7% | -82.2%
CCCC(=NCCc1c(C)[nH]c2ccccc12)C1=C(O)CC(c2ccccc2)CC1=O (stereo not given) | 5.17µM* | 7.31µM* | ? | 1.46µM* | 4.61µM* | 6.51µM*
FC(F)(F)Oc1ccc(Nc2nc(N3CCOCC3)nc(N3CCOCC3)n2)cc1 | i | i | 27.6% | ? | 7.8% | 20.6µM*
COc1ccc(Cn2c(SCc3cc(C)ccc3C)nc3cc(OC)c(OC)cc3c2=N)cc1 | 11.2µM* | ? | ? | 3.66µM* | ? | ?
Cc1ccc(OCC(=O)Nc2ccccc2C(N)=O)cc1 | i | i | 22.2% | 8.5% | 11.8% | -1.8%
CCN(CC)S(=O)(=O)c1ccc2c(c1)N(CC(=O)NCCCN1CCN(c3cc(Cl)ccc3C)CC1)C(=O)CO2 | 13µM* | ? | · | · | · | ·
CN(CC(=O)Nc1cccc(F)c1)C(=O)c1cccc2ccccc12 | 18.4µM* | i | 0.0% | 11.6% | 1.0% | -3.2%
Cc1cc(C(=O)CSc2nnc(N)s2)c(C)n1Cc1cccs1 | 23.1µM* | ? | -2.7% | 16.3% | 1.6% | -70.2%
Cc1ccc(-c2cc(C(=O)N/N=C/c3c[nH]c4ccccc34)n[nH]2)o1 | i | i | -19.2% | 6.3% | -5.0% | 3.66µM*
Cc1cc(C)nc(SCC(=O)Nc2ccnc3ccccc23)n1 | 4.61µM* | 3.66µM* | 0.6% | -6.3% | -13.2% | 2.8%
COc1ccc(Cn2c(C3CC3)nc3ccc(NC(=O)c4cccnc4)cc3c2=O)cc1 | ? | 5.8µM* | 10.3µM* | 1.3% | 10.3µM* | ?
Cc1ccc(C#N)c(SCC(=O)Nc2nccs2)n1 | i | i | 0.0% | ? | 0.4% | 16.4µM*
CCCn1nc(NC(=O)c2cccs2)c2cc3cc(C)ccc3nc21 | ? | i | -10.7% | 18.4µM* | -27.6% | 20.6µM*
CC1(C(=O)NCc2ccccc2)Cc2c(-c3ccc4c(c3)OCO4)ccnc2O1 (stereo not given) | 2.06µM* | 4.61µM* | ? | · | ? | ·
CC1CCCC(NC(=O)CCCCCn2c(=S)[nH]c3ccsc3c2=O)C1C (stereo not given) | i | i | -3.7% | · | -0.2% | ·
c1ccc(CNc2ncnc3c2oc2ccccc23)nc1 | 20.6µM* | i | -3.8% | 6.2% | -2.5% | -0.4%
COCCCNc1cc(C)nc2ccccc12 | i | i | -0.2% | -7.9% | -11.4% | 3.5%[9.22 µM]
COc1cccc(Nc2nc(N)nc(CCl)n2)c1 | i | i | 7.31µM* | 18.4µM* | 10.3µM* | 14.6µM*
Cc1ccc(S(=O)(=O)Nc2cccc(C(=O)NCC(c3ccco3)N3CCCC3)c2)cc1F (stereo not given) | ? | ? | ? | 20.7% | -4.6% | 23.1µM*
COc1ccc(-c2csc(N(Cc3ccccc3)C(=O)COc3ccc(Cl)cc3)n2)cc1 | i | i | -2.1% | 15.5% | -6.1% | -3.1%
Cc1[nH]c2ccccc2c1/C=C/c1ccnc2ccccc12 | 7.31µM* | 8.2µM* | · | · | · | ·
Cc1ccc(N(CC(N)=O)C2SC(=O)N(Cc3ccccc3)C2=O)cc1 (stereo not given) | i | i | 0.8% | 20.6µM* | -5.2% | ?
COc1ccc(C(=O)/C=C/c2cc(C(=O)O)cc3c2OCOC3)c(O)c1 | i | i | ? | 18.4µM* | ? | 3.3%
CCOC(=O)c1c(NC(=O)C(=O)N/N=C(\C)c2ccc(OC)cc2)sc2c1CCCCC2 | 3.26µM* | i | 7.6% | 7.6% | 15.7% | -5.2%
CN1C(=O)C(O)(C2COC(C)(C)CC2=O)c2cc(Br)ccc21 (stereo not given) | ? | 20.6µM* | ? | ? | ? | ?
SMILES | KB-V1 MDR tox | KB-3-1 tox | HT1080NT lethal | MCF10A rereplic | HT1080 IDH1KD tx | SW480 rerep
COc1c(C)cc(C(O)c2ncc(-c3ccccc3C(F)(F)F)[nH]2)cc1C (stereo not given) | 18.4µM* | i | -15.7% | · | -15.3% | ·
O=C(Nc1ccc(S(=O)(=O)NC2=NCCCCC2)cc1)c1ccccc1Cl | i | i | -1.9% | 1.5% | -13.1% | -1.3%
Cc1ccc(C)c(/C=C/C(=O)c2ccccc(=O)c2O)c1 | 8.2µM* | 11.6µM* | ? | 18.4µM* | 14.6µM* | -650.7%
Cc1cc(C)cc(NC(=O)C(=O)NCC(c2cccnc2)N2CCOCC2)c1 (stereo not given) | i | i | · | · | · | ·
N#Cc1nc(Nc2cc(F)cc(F)c2)c2ncn(CCCO)c2n1 | i | ? | · | · | · | ·
COc1ccc(-c2nnc3ccc(SCC(=O)N4CCCCCC4)nn23)cc1OC | i | i | -3.0% | 4.9% | -1.6% | -4.4%
COC(=O)c1sccc1NC(=O)CSc1ccccc1NS(=O)(=O)c1ccc(Br)cc1 | 4.11µM* | 20.6µM* | 1.2% | 18.3% | -3.3% | 27.5%
Cn1nc(C(F)(F)F)c(C(=O)Nc2ccc(F)cc2F)c1Sc1cccc(Cl)c1 | 16.4µM* | i | -4.0% | ? | ? | ?
Cc1[nH]n(-c2ccccc2)c(=O)c1C(c1ccc(O)c([N+](=O)[O-])c1)c1c(C)[nH]n(-c2ccccc2)c1=O | i | i | 2.2% | 19.9% | -0.5% | -4.4%
O=C(c1ccc2c(c1)OCCO2)N1CCCCC1 | ? | i | 12.1% | -4.1% | 5.6% | -2.7%
CCOC(=O)/C(C#N)=C/c1ccc(-c2ccc(C)cc2)o1 | ? | i | · | · | · | ·
CCCCCCn1cc(CN2CC(N3CCN(CCN(C)C)CC3)CS2(=O)=O)nn1 (stereo not given) | i | i | 5.4% | · | 10.7% | ·
COCCCn1c(SCc2nnc(-c3ccc(OC)c(OC)c3)o2)nnc1-c1ccncc1 | i | i | -3.1% | -3.7% | -9.0% | -6.9%
COc1cccc(Nc2nc(N)nc(C(F)(F)F)n2)c1 | ? | i | -28.8% | ? | ? | -4.2%
Cn1c(=O)c2c(nc(NCc3cccnc3)n2Cc2cccc(C(F)(F)F)c2)n(C)c1=O | ? | i | 20.6µM* | 9.0% | 1.9%[9.24 µM] | -2.5%
CC(O)CNc1ncnc2cc(-c3ccc(F)cc3)sc12 (stereo not given) | ? | i | -19.6% | 13µM* | -2.3% | ?
CCN(CC)CCCNC(=O)c1ccc2c(SCC(=O)O)c3c(nc2c1)CCC3 | · | · | · | -19.7% | · | 0.6%
CCc1ccc(-n2nc(C)c3c(C)cc(=O)n(CC(=O)Nc4ccc(OC)c(OC)c4)c32)cc1 | i | i | · | · | · | ·
COC(=O)c1sccc1S(=O)(=O)N1CCN(c2ccccc2OC)CC1 | i | i | · | · | · | ·
